# Shown are actives, neighbours in structure and some others; about 27% of the full set was active somewhere.
# CYP2C9 act: increases human cytochrome P450 2C9 activity. recombinant CYP2C9, luciferin-H conversion, luminescence; stronger effect = higher value; factor 1 = untreated enzyme, 0 = blocked. activation factor at 5 µM. 96,000 compounds, 1.4% hits;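 active = activation factor of 2 or more for CYP2C9 at a 5 µM dose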;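 also: 0 = sulfaphenazole-blocked wells and 1 = vehicle-only wells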
# Target sequence (P11712 whole entry, looked up): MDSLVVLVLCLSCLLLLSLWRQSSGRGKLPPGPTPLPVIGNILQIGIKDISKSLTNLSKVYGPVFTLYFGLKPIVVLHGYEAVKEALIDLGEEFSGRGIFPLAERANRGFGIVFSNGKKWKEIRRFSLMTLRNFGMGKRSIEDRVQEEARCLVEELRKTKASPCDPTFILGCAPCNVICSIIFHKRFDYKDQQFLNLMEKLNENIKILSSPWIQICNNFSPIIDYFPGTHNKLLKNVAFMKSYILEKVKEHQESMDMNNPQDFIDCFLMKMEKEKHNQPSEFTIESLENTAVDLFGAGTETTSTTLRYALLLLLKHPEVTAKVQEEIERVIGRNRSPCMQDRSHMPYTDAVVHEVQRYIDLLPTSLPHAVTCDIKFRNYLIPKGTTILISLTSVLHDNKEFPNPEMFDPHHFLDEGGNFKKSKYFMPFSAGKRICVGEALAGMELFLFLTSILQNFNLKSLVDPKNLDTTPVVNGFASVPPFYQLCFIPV
# sEH act: increases human soluble epoxide hydrolase activity; purified human sEH enzymatic activity, activator screen; 91,000 compounds, 0.04% hits; activation, % at 2 µM; P34913; AID 717; in the data active = activation above about 37%
# CYP2C9 inhib: blocks human cytochrome P450 2C9; P11712; CYP2C9 Supersomes, luciferin-H conversion, luminescence; inhibition, % at 5 µM; 96,000 compounds, 20% hits;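 active = blocking of liver enzyme CYP2C9 beyond about 50% at 5 µM, limit read from the data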
# CYP2C19 inh: human CYP2C19 inhibition | P33261 | CYP2C19 Supersomes, luciferin-H EGE luminescence, 30 min | inhibition, % at 5 µM | 96,000 compounds, 21% hits | AID 778;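 active = CYP2C19 inhibition above a set limit at 5 µM in the primary screen, cut at about 50% in these data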;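 also: plate controls were negative control wells for no effect and 2.5 mM tranylcypromine positive control for full effect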
# CYP2C19 activ: cytochrome P450 2C19 (human) activation. activation factor at 5 µM. 96,000 tested, under 10 active. P33261. recombinant CYP2C19, luciferin-H EGE luminescence; stronger effect = higher value; 0 = fully inhibited enzyme, 1 = untreated enzyme. AID 1025;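 active = activation factor of at least 2 at 5 µM in the primary screen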;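 also: 0 = wells with 2.5 mM tranylcypromine and 1 = vehicle-only wells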
# sEH inh: soluble epoxide hydrolase (human) inhibition | 91,000 compounds, 0.34% hits | P34913 | recombinant human sEH enzymatic activity assay | inhibition, % at 2 µM; in the data active = inhibition above about 80%
# * hit, by the source's call; x = not tested or not shown.
SMILES,CYP2C9 act,sEH act,CYP2C9 inhib,CYP2C19 inh,CYP2C19 activ,sEH inh
O=C(c1ccc(F)cc1)N1CCN(c2cc(=O)[nH]nc2-c2ccccc2)CC1,1.1,-9.4,-14.6,-13.0,1.1,11.5
O=C(Nc1ccc(Cl)cc1C(=O)N1CCOCC1)c1ccco1,1,-39.6,2.4,-8.8,1.1,42.6
Cc1ccc(-n2c(SCC(=O)NCC3CCCO3)nnc2-c2ccoc2C)cc1 (centres undefined),0.8,-8.0,24.4,84.6*,0.2,6.8
COc1ccc(S(=O)(=O)N/N=C(/C)c2ccc(Cl)cc2)cc1,0.2,-2.6,78.6*,83.9*,0.2,4.5
CCOC(=O)C(C)C1(O)c2ccccc2-c2ncccc21 (centres undefined),1,-1.4,-2.9,26.4,0.7,4.3
Cc1n[nH]c(C)c1S(=O)(=O)N1CCN(C2CCCCC2)CC1,0.7,-3.8,28.5,0.6,1,5.6
CCOC(=O)C(=O)/C(=C\N(C)C)c1onc(-c2c(Cl)cccc2Cl)c1C(=O)OC,0.1,6.4,91.2*,54.8*,0.5,-4.0
Cc1cccc(C(=O)OCC(=O)Nc2nccs2)c1,1,12.9,3.3,37.4,0.6,-12.1
CCC(NS(=O)(=O)c1ccc(C)cc1)C(=O)Nc1ccc(NC(C)=O)cc1 (centres undefined),0.5,-10.0,46.4,69.8*,0.3,12.1
Cc1ccc(C(=O)N/C(=C\c2cccs2)C(=O)NC2CCCCC2)cc1,1.2,-3.1,-22.8,7.2,0.9,5.0
Cc1c(C)n(CC(O)CN2C(=O)c3ccccc3S2(=O)=O)c2ccccc12 (centres undefined),0,-6.3,97.1*,98.1*,0,6.9
Cn1c(=O)c2c(nc(N3CCCCCC3)n2Cc2cccc3ccccc23)n(C)c1=O,0.1,x,89.9*,76.2*,0.2,x
COc1ccc2c(=O)c3c(=O)n(Cc4ccco4)c(C4CCCCC4)nc3oc2c1,0.7,x,26.4,53.4*,0.5,x
O=C(CSc1nc(N2CCCCC2)nc(N2CCCCC2)n1)c1ccccc1,0.2,-5.3,78.8*,47.4,0.5,4.6
COc1ccc(S(=O)(=O)N2CCC(C(=O)NCCC3=CCCCC3)CC2)cc1OC,1,-46.8,-4.4,49.7,0.5,47.0
COc1ccccc1NC(=O)CN1CCC(n2nnc3cc(F)ccc32)CC1,0.8,x,18.4,96.6*,0,x
CCOC(=O)C1=C(C)N=C2c3ccccc3C(=O)C2C1c1ccccc1 (centres undefined),0.4,-10.0,56.5*,17.1,0.8,12.1
COc1cc(C(=O)OCCN2CCOCC2)cc(OC)c1OC,1,15.0,-0.5,9.0,0.9,-14.7
O=C(NC1CCCC1)c1cccc(NC(=O)c2ccco2)c1,0.5,-4.5,45.1,-0.8,1,4.3
COC(=O)c1cc(=O)n(Cc2ccc3c(c2)OCO3)c(=Nc2ccc(F)c(Cl)c2)s1,0.4,-16.5,56.9*,10.7,0.9,14.3
CC(C(=O)Nc1ccccc1C(=O)N1CCCC1)n1nnc2ccccc21 (centres undefined),1,x,4.6,38.6,0.6,x
COc1ccc(C(CC(=O)O)NC(=O)COc2ccccc2)cc1 (centres undefined),x,4.7,x,x,x,-1.9
CCOc1cc(N2CCOCC2)c(OCC)cc1NC1=NCCCCC1,0.9,x,6.2,15.1,0.8,x
COc1ccccc1CNc1ncnc2c1nnn2Cc1ccccc1,0.6,-3.5,42.4,54.7*,0.5,3.1
CCCCNS(=O)(=O)c1ccc2nc(SCC(=O)N3CC(C)OC(C)C3)[nH]c2c1 (centres undefined),0.4,-21.7,55.4*,42.1,0.6,20.8
SMILES,CYP2C9 act,sEH act,CYP2C9 inhib,CYP2C19 inh,CYP2C19 activ,sEH inh
CCC(c1nnnn1CCC(C)C)N1CCC(C(N)=O)CC1 (centres undefined),1.1,-0.1,-6.8,-17.9,1.2,-0.3
Cc1ccc(S(=O)(=O)Nc2cc(C)nn2-c2ccccc2)cc1,0,x,99.6*,4.3,1,x
CC(C)OCCCNC(=O)c1ccccc1Oc1ccccc1,0.7,0.5,32.0,30.9,0.7,-0.7
Cc1cc(Cl)ccc1OCC(=O)N1CC(C)CC(C)C1 (centres undefined),0.5,0.8,47.6,97.8*,0,3.0
CCN=C1SC(CC(=O)Nc2ccccc2)C(=O)N1CC (centres undefined),1,16.7,-0.7,34.0,0.7,-13.8
CCc1nc2ccccc2c(C(=O)O)c1C,0.6,-3.5,38.9,48.2,0.5,1.6
COc1ccc(OC)c(NC(=O)C23CCC(C)(C(=O)O2)C3(C)C)c1 (centres undefined),2*,-5.3,-103.2,60.7*,0.4,5.5
CCOc1cc(N2CCOCC2)c(OCC)cc1NC(=O)c1cc(-c2ccco2)nc2ccccc12,0.7,x,26.7,32.2,0.7,x
O=C(O)C(Cc1ccccc1)n1cccc1 (centres undefined),1,-2.6,-0.7,-4.7,1,4.1
Cc1ccc(C)c(N(CC(N)=O)S(C)(=O)=O)c1,1.1,-4.2,-14.5,-7.0,1.1,4.4
O=C(CSc1ccccn1)N1CCN(c2ccccc2)CC1,0.6,0.0,44.8,99.2*,0,4.8
Cc1sc2ncnc(NCc3ccco3)c2c1C,0.4,-0.8,60.9*,78.4*,0.2,-0.5
CC1(C)CC(=O)C(C=NCCCn2ccnc2)=C(O)C1,0.9,2.8,7.6,48.2,0.5,-4.3
COc1cccc2cc(C(C)N(CCCN3CCOCC3)C(=O)Nc3ccccc3)oc12 (centres undefined),0.7,-0.9,31.6,12.0,0.9,-0.1
CSc1nc(N(C)NC(=O)c2ccccc2)c2ccccc2n1,0.3,0.5,65.0*,88.0*,0.1,1.8
CCc1nn(C(C)C(=O)N2CCc3ccccc3C2)c(=O)c2cc3occc3n12 (centres undefined),0.4,x,60.7*,93.9*,0.1,x
O=C(c1cc2ccccc2c(=O)o1)N1CCc2ccccc2C1,2.5*,13.2,-150.2,44.4,0.6,-10.9
CCC(C)(C)n1nnnc1C(c1ccc(OC)c(OC)c1)N1CCN(c2ccc(OC)cc2)CC1 (centres undefined),0.1,1.2,88.5*,56.8*,0.4,-3.6
COC(=O)C1=C(C)NC(C)=C(C(=O)OC)C1c1ccccc1OCc1c(C)no[n+]1[O-],0.1,-0.5,89.2*,70.6*,0.3,-0.8
CC1(C)NC(=O)N(CCOc2ccc3c(c2)CCC3)C1=O,0.8,x,21.0,72.4*,0.3,x
Nc1nc(SCc2ccc(Cl)cc2Cl)ns1,x,11.9,x,x,x,-11.7
O=C1CC(c2ccc(S(=O)(=O)N3CCN(c4ccccc4)CC3)cc2)CN1 (centres undefined),0.8,-4.8,19.3,9.7,0.9,7.9
O=c1c2oc3ccccc3c2ncn1Cc1ccccc1Cl,0.7,-6.1,27.6,32.8,0.7,4.4
COCCCNC(=O)c1c(N)n(/N=C/c2ccccn2)c2nc3ccccc3nc12,0.5,21.3,52.2*,47.4,0.5,-23.1
COc1ccc2c(C(=O)CN3CC(C)OC(C)C3)c[nH]c2c1 (centres undefined),0.8,24.6,21.1,53.0*,0.5,-25.0
O=C1c2cc(S(=O)(=O)NCCCO)ccc2-c2ccc(S(=O)(=O)NCCCO)cc21,0.4,-1.5,58.2*,3.6,1,1.4

# High-throughput results (PubChem BioAssay)
